# Measured values: PubChem BioAssay AID1851 (National Center for Advancing Translational Sciences (NCATS), 2009)
# In all, about 16,000 compounds went through this assay and about 2,600 (16%) were called active. Not shown: some 20% with an inconclusive outcome. The list is a sample of the results. A number with no mark means an inactive call. Calls follow the shape of the dose curve; as a rule, active = well fitted curve in the direction sought with a large enough effect; inconclusive = small, poorly fitted or top-dose-only effect, or effect the other way; inactive = no such curve, though single readings can be large or run the other way.
# Target: Cytochrome P450 2D6 (Homo sapiens) (UniProt P10635)
# Sequence (P10635 whole entry, looked up): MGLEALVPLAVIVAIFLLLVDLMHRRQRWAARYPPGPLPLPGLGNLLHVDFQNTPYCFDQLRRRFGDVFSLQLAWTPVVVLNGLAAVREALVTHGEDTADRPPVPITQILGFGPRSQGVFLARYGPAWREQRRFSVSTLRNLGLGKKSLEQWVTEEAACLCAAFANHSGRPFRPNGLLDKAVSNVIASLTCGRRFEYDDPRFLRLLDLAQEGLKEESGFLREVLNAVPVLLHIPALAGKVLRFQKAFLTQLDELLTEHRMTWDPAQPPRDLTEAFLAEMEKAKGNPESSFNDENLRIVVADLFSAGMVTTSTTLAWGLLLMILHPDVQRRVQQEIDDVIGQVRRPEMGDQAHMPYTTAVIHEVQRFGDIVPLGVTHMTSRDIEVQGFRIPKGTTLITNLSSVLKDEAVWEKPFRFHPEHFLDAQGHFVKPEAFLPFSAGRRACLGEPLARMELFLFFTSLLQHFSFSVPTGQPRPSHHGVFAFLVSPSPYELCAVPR
# Experiment: Cytochrome panel assay with activity outcomes
# Conditions: recombinant CYP, pro-luciferin dealkylation, luminescence, p450-cyp2d6; series mostly up to 57.1 µM; activity, negative = inhibition: at the top concentration
# % is scaled to controls: 0 for no effect and ±100 for the full control effect.
Structure (SMILES),"activity, negative = inhibition",AC50
CC1=Nc2ccccc2/C1=C\c1nc(-c2ccc(C(F)(F)F)cc2)oc1O,-8.17%,–
CC(C)(C)NC(=O)C(c1ccccn1)N(C(=O)C1CSC(=O)C1)c1ccc(F)cc1 (stereo not drawn),-21.8%,–
CNc1nc(Cl)nc(NC(C)(C)C)n1,22.1%,–
Cc1ccc(Cl)cc1N1CCN(S(=O)(=O)c2ccc3c(c2)OCCO3)CC1,7.2%,–
COCCNc1cc(-c2c(C)noc2C)ncn1,7.09%,–
O=S(=O)(c1ccccc1)N1CCC2(CC1)CN(C(c1ccccc1)c1ccccc1)C2,–,2.51 µM (active)
Cc1cnc(CNc2nc(-c3ccc4c(c3)OCO4)nc3ccccc23)cn1,–,15.8 µM (active)
O=C(Nc1cc(Sc2ccccn2)cc([N+](=O)[O-])c1)c1ccc([N+](=O)[O-])cc1,-16.7%,–
OC(CCCN1CCCCC1)(c1ccccc1)c1ccccc1,–,0.126 µM (active)
Cc1cc(C)cc(OCC(=O)NNC(=O)c2cc(C)[nH]n2)c1,2.9%,–
CCOc1ccccc1Oc1c(C)oc2cc(OC(=O)c3ccco3)ccc2c1=O,-2.7%,–
COc1cccc(-c2cc(NCc3ccc(OC)cc3OC)ncn2)c1,–,12.6 µM (active)
COc1ccc(NC(=O)N2CCCC3(CCN(C(=O)c4cccc(F)c4)CC3)C2)cc1,1.41%,–
COc1ccc(-c2nc(CSCC(=O)NCC3CCCO3)c(C)o2)cc1OC (stereo not drawn),-17.1%,–
CCOC(=O)c1cnc(N(C)C)nc1SC(=N)N,-3.04% [at 11.4 µM],–
Fc1ccc2c(c1)C(c1ccncc1)=NNC(c1ccc(Cl)cc1)=N2,–,0.398 µM (active)
c1ccc(-n2ncc3c(NCCCN4CCOCC4)ncnc32)cc1,-10.2%,–
N#Cc1cccc(NC(=O)N2CCCC3(CCN(C(=O)c4cc(C(F)(F)F)cc(C(F)(F)F)c4)CC3)C2)c1,-13.8%,–
COc1ccc(N2C(=O)CSC2c2cccc(F)c2)c(OC)c1 (stereo not drawn),17.9%,–
COc1ccc(CN2CN(c3ccc(Cl)cc3)C(=O)N(n3cnnc3)C2)cc1,-23.4%,–
Cc1cc(NC(=O)c2ccc(S(=O)(=O)N(C)C)cc2)n(-c2ccccn2)n1,6.95%,–
Cc1ccc(C)c(OCCCC(C)(C)C(=O)O)c1,1.86% [at 25.6 µM],–
CC(=O)Nc1ccc(N2CCCCC2)cc1,-9.74%,–
O=c1cnc2cnc(Oc3cccc(Cl)c3)nc2n1C1CC1,-8.64%,–
CCC[C@H]1C(=O)N2C(N(C)C)=Nc3ccc(C)cc3N2C1=O,-3.99% [at 25.6 µM],–
O=C(c1ccco1)N1CCC2(CC1)CN(c1ccc(-c3ccccc3)cc1)C2,-3.41%,–
CCC(C)n1nnc2c(=O)oc3ccccc3c21 (stereo not drawn),9.18%,–

Structure (SMILES),"activity, negative = inhibition",AC50
CCn1c(SCC(=O)NC2CCCCC2)nnc1-c1cc2cccc(OC)c2o1,-23.6%,–
O=C(/C=C\c1ccc(O)c(O)c1)O[C@@H]1C[C@](O)(C(=O)O)C[C@@H](O)[C@@H]1O,9.51% [at 25.6 µM],–
COc1cccc(-c2nc(CS(=O)(=O)CC(=O)NCCCOC(C)C)c(C)o2)c1,-7.29%,–
Cc1n[nH]c(=O)n1-c1cccc(C(F)(F)F)c1,3.26%,–
Clc1ccccc1CSc1nnc(-c2ccncc2)o1,–,2 µM (active)
CN(C(=O)c1cnc(N2CCN(c3ncccn3)CC2)c2ccccc12)c1ccc(Cl)cc1,–,12.6 µM (active)
CC(NC(=O)c1ccc(Cl)cc1)c1nnc(SCc2ccc([N+](=O)[O-])cc2)n1C (stereo not drawn),-14.9%,–
CN(C)C(=O)c1ccc(-c2nc(-n3ccnc3)c3ccccc3n2)cc1,–,15.8 µM (active)
COc1ccc(CNc2ncnc3ccc(-c4ccccc4CN(C)C)cc23)c(OC)c1,–,1.26 µM (active)
CC(C)[C@@H]1O[C@H](/C=C\c2ccccc2)OCC1(C)C,-1.61% [at 11.4 µM],–
O=C(COC(=O)c1cccc(S(=O)(=O)N2CCN(c3ccccc3)CC2)c1)NCc1ccco1,-24.8%,–
C#C[C@]1(O)CC[C@H]2[C@H]3CCC4=Cc5oncc5C[C@]4(C)[C@@H]3CC[C@]21C,-6.07%,–
Clc1ccc(Cl)c(Nc2ccnc(SCc3ccccc3)n2)c1,-0.772% [at 11.4 µM],–
COCCn1c(C)cc(C2=NNC(=Nc3ccc(F)cc3)SC2)c1C,–,7.94 µM (active)
O=C(O/N=C\c1ccc(N2CCCCC2)c([N+](=O)[O-])c1)c1c(F)cccc1F,7.86%,–
O=[N+]([O-])c1cc(Cl)cc2c1nc(NCCO)c1ccccc12,-18% [at 11.4 µM],–
CC(C)CO/N=C1/C[C@@H](O)[C@@H](O)[C@@H]2[C@@H]3C(=O)N(C[C@@H]4CCCO4)C(=O)[C@H]3CC[C@H]12,-1.45% [at 11.4 µM],–
O=C(O)c1ccc(NCc2nc3cc4ccccc4cc3[nH]2)cc1,3.49% [at 11.4 µM],–
C[N+](C)(N)Cc1csc(-c2ccc(Cl)cc2)n1,-18.9% [at 11.4 µM],–
O=C(c1cc(C(F)(F)F)cc(C(F)(F)F)c1)N1CCC2(CCN(Cc3ccccc3)CC2)CC1,-13.2%,–
CCCn1c(CC)nc([N+](=O)[O-])c1S(=O)(=O)c1ccccc1,-12%,–
O=C(c1cnccn1)N1CCC2(CC1)CN(c1ccccc1)C2,12.2%,–
O=C(Nc1ccc(-c2csc(-c3ccccc3)n2)cc1)c1ccccc1Cl,19.1%,–
CC(=O)NCCNc1nc(-c2ccccc2C)nc2ccccc12,–,5.01 µM (active)
CC(C)OCCCn1c(=S)[nH]c2ncccc2c1=O,-7.67%,–
c1cncc(CNc2nc(-c3ccc4c(c3)OCO4)nc3ccccc23)c1,–,12.6 µM (active)
